Structures are written as SMILES. Compounds without any hit were thinned out: in the full panel of roughly 83,000, 20% have a hit.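 Values shown are percent growth following 48 h exposure of cells in 96-well plates to a single concentration of compound; below 10 was considered active.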 Calls of active or inactive are those of the source.

This experiment deals with MDA-MB-468 breast. Nature of the experiment: NCI-60 one-dose screen, 48 h (100 = growth as untreated, 0 = no growth, -100 = all killed). The conditions noted are these: 10 µM unless noted.
Turning to `COc1ccc(-c2nc3sc(C4CC4)nn3c2/C=C2/C(=O)Nc3ccc(OC)cc32)cc1`, the growth was 23.3% (inactive).

As for `Cc1ccc2nc(SCC(=O)Nc3ccc(-c4nc5ccccc5s4)c(Cl)c3)[nH]c2c1`, the growth is 101% (inactive).

Consider `CC(C)=NNc1ncnc2c1ncn2C1OC(CO)C(O)C1O` (configuration not stated), for which the growth is 12.5% (inactive).

In the case of `COC(=O)c1ccc2c(c1)n(Cc1ccc3ccccc3c1)c[n+]2Cc1ccc2ccccc2c1`, the growth was -19% (active).

In the case of `COc1ccc(/C=C/C(=O)NCCO)cc1`, the growth was 101% (inactive).

Take `O=C(Cn1c2ccccc2c2ccncc21)N/N=C/c1cc(O)c(O)c(O)c1`: the growth is 111% (inactive).

Consider `COC1CC(O)C2=C(CC3C(/C(C)=C\CC=C(C)C)CCC3(C)O2)C1=O` (configuration not stated), for which the growth is 109% (inactive).

Take `C=C(C)[C@@H]1CC[C@]2(C(=O)O)CC[C@]3(C)[C@H](CC[C@@H]4[C@@]5(C)CCC(NC(=O)c6cccc(OC(C)=O)c6OC(C)=O)C(C)(C)[C@@H]5CC[C@]43C)[C@@H]12` (some centres not stated): the growth is -5.31% (active).

Consider `CCn1c2ccc(/C=N/NS(=O)(=O)CCN(C)C)cc2c2cc(/C=N/NS(=O)(=O)CCN(C)C)ccc21`, for which the growth was 92.9% (inactive).

Regarding `CN1CCN(c2nc(-c3cccnc3)nc3sc4c(c23)CCCCCC4)CC1`, the growth is 94.2% (inactive).

Take `CCOC(=O)C1C(=O)OC2CCCCC21` (configuration not stated): the growth is 110% (inactive).

On to `COc1ccc(/C=C/c2nc(NCCCN(C)C)c3ccccc3n2)cc1`, for which the growth was -43.8% (active).

(Values after PubChem BioAssay (NCI).)
